Screening results from PubChem.
In the library only some 7.1% were active in any assay of this set; here they are far more common.
MCF10A rereplic: A quantitative high throughput screen for small molecules that induce DNA re-replication in MCF 10a normal breast cells. Potency, µM (titrated, usually from 46.1 µM), hits mostly activators. 350,000 tested, 2.9% active. MCF 10A DNA re-replication, Hoechst nuclear intensity, 48 h; further: nearly all actives have a fitted effect of over 50% in size
ATXN2 expr inh: Primary qHTS for Inhibitors of ATXN expression. HEK-293 ATXN2-luciferase reporter, luminescence, 24 h. Potency, µM (series often up to 57 µM), hits mostly inhibitors. 360,000 tested, 0.72% active; further: nearly all actives have a fitted effect of over 55% in size
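qHTS (up to 57 uM final) was run with 24 h compound exposure of reporter cells at 37 °C. Each well was multiplexed: SteadyGlo luminescence measured ATXN2-luciferase expression after a fluorogenic Gly-Phe-AFC viability readout (25 uM final).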
S2 tox: Viability Counterscreen for Primary qHTS for Inhibitors of ATXN expression | S2 cells (HEK-293 line with an ATXN2-luciferase reporter) viability, CellTiter-Fluor protease fluorescence, 24 h | Potency, µM (top dose mostly 56.7 µM), actives largely listed as cytotoxic | 400,000 tested, 0.49% active | AID 651635, 2014; further: nearly all actives have a fitted effect of over 40% in size
PINK1 expr mod: A Quantitative High throughput Screen to Identify Chemical Modulators of PINK1 Expression | Potency, µM (top dose mostly 76.6 µM), usual class: activators | 410,000 tested, 0.2% active | PINK1 immunofluorescence, high-content cytometry, 24 h | AID 624263, 2012; active means well fitted activation curve with a large enough effect; inconclusive means small, poorly fitted or top-dose-only effect; cell line not stated here; further: nearly all actives have a fitted effect of over 65% in size
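PINK1 protein level read as immunofluorescence by microplate cytometer in a fixed, stained stable cell line after 24 h exposure to five compound concentrations, with CCCP as control.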
SW480 rereplic: A quantitative high throughput screen for small molecules that induce DNA re-replication in SW480 colon adenocarcinoma cells | 340,000 tested, 1.8% active | SW480 DNA re-replication, Hoechst DNA content imaging, 48 h | Potency, µM (highest dose often 46.1 µM), most hits filed as activators | AID 624297, 2012; further: nearly all actives have a fitted effect of over 55% in size
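250 cells/well; 23 nL cpd via pin tool; 48 hr, 37 C, 5% CO2; Hoechst 40 min; imager read of total nuclear intensity, ex 405/em 500-530 nm.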
IL1B secr inh: qHTS for Inhibitors of Inflammasome Signaling: IL-1-beta AlphaLISA Primary Screen; AID 743279, 2014; 360,000 tested, 4.7% active; activity change, % at 57.5 µM; THP-1 LPS/ATP IL-1B secretion, AlphaLISA, 16 h; hits give low values; in the data active means activity change below about -50%; inconclusive means mostly about -30% to -49%
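Secreted IL-1B measured by AlphaLISA bead assay after 16 h compound exposure of THP-1 cells; compounds (final up to 57.5 uM) added 1 h before LPS (250 ng/mL) and ATP (1.25 mM) stimulation; lower signal means less secretion.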
Of the large screens only hits and unclear results are named; the others gave an inactive call; ! = not confirmed by another sample. Unless noted, the call rests on the fitted dose curve; in most records, active means well fitted curve in the direction sought with a large enough effect; inconclusive means small, poorly fitted or top-dose-only effect, or another doubt; inactive means no such curve, though single readings can be large; an effect the other way counts as inactive or inconclusive.

COc1ccc(NC(=O)CN2CCN(C3c4ccccc4-c4ccccc43)CC2)c(OC)c1	MCF10A rereplic 8.2µM
COc1cc(CNCCc2ccc(F)cc2)ccc1OCc1ccc(Cl)nc1	ATXN2 expr inh inconclusive, S2 tox inconclusive, IL1B secr inh -56
c1ccc(-c2nc(N3CCCCC3)nc3ccccc23)cc1	MCF10A rereplic inconclusive, SW480 rereplic inconclusive (no result: S2 tox)
Cc1ccc(Cn2cnc3ccccc32)cc1	IL1B secr inh -54
N#C/C(=C\c1ccccc1[N+](=O)[O-])C(=O)NC1CCCCC1	MCF10A rereplic inconclusive, SW480 rereplic inconclusive, IL1B secr inh -72
Cc1ccc2c(c1)C1CN(C)CCC1N2S(=O)(=O)c1cccc(C(F)(F)F)c1 (centres undefined)	none (no result: ATXN2 expr inh)
Cc1noc(C)c1COc1cccc(C(=O)Nc2ccc(Br)cc2F)c1	MCF10A rereplic 5.8µM, SW480 rereplic 15µM
Cc1ccc2c(C)c(C(=O)N3CCN(c4cnccn4)CC3)oc2c1C	S2 tox inconclusive, IL1B secr inh -63
CC(=O)c1ccccc1S(=O)(=O)N1CCN(c2nc(-c3cccs3)nc3ccccc23)CC1	none (no result: MCF10A rereplic, ATXN2 expr inh, S2 tox, SW480 rereplic, IL1B secr inh)
O=[N+]([O-])c1ccccc1-c1ccc(C(=S)N2CCCC2)o1	SW480 rereplic 8.2µM
Cc1ccc(-n2nnnc2CCl)cc1	MCF10A rereplic inconclusive, ATXN2 expr inh inconclusive, S2 tox inconclusive, SW480 rereplic inconclusive, IL1B secr inh -101
CC(C)CNC(=S)N1CCN(c2nc(-c3ccc(Cl)cc3)cs2)CC1	ATXN2 expr inh 15.8µM, S2 tox inconclusive, IL1B secr inh -68.7
O=C(Nc1ccccc1)OCC1COC(c2ccccc2)(c2ccccc2)O1 (centres undefined)	MCF10A rereplic inconclusive, IL1B secr inh -69.0
COc1ccc(OCC(=O)NNC(=O)C(=O)Nc2cc(OC)ccc2OC)cc1	none
CCCNc1nc(N)nc(-c2cc(Cl)ccc2OC)n1	none
C=CCN1C(=O)/C(=C2/Sc3ccc(OC)cc3N2C)SC1=Nc1cccc(O)c1	MCF10A rereplic 5.8µM, PINK1 expr mod inconclusive, SW480 rereplic inconclusive
Cc1ccc(S(=O)(=O)c2cnc(SC(C)C(=O)Nc3ccccc3)[nH]c2=O)cc1 (centres undefined)	none (no result: MCF10A rereplic, SW480 rereplic, IL1B secr inh)
N#CCc1c(C#N)c(N)nc(N2CCN(Cc3ccc4c(c3)OCO4)CC2)c1C#N	MCF10A rereplic 16µM
CCc1cc2c(cc1N1CCC(N3CCOCC3)CC1)C(C)(C)c1[nH]c3cc(C#N)ccc3c1C2=O	none (no result: MCF10A rereplic, S2 tox, PINK1 expr mod, SW480 rereplic, IL1B secr inh)
OCCCNc1nc(-c2ccc(Cl)cc2)nnc1-c1ccc(Br)cc1	IL1B secr inh -78.4
NC(Cc1ccc(Cl)cc1)c1csc(Nc2ccc(C(F)(F)F)cn2)n1 (centres undefined)	S2 tox 31.6µM, IL1B secr inh -67.4 (no result: MCF10A rereplic, SW480 rereplic)
CCOc1ccccc1CN1CCN(Cc2ccc3cc(F)ccc3n2)CC1CCO (centres undefined)	MCF10A rereplic inconclusive, S2 tox inconclusive
CCOC(=O)c1cnc(-c2ccccc2O)nc1Cl	none (no result: S2 tox)
CCOc1ccc(C(=O)NCC2CCCN2S(=O)(=O)c2cccs2)cc1 (centres undefined)	S2 tox inconclusive
COc1ccc(CN2CCCC(Cn3cc(C(=O)N4CCCC4)nn3)C2)c(O)c1 (centres undefined)	none (no result: MCF10A rereplic, ATXN2 expr inh, SW480 rereplic, IL1B secr inh)
COC(=O)c1ccc(N/C=C/C(=O)c2ccc(OC)c(OC)c2)cc1	MCF10A rereplic inconclusive, PINK1 expr mod inconclusive
Cc1c(C#N)c(N)nc(Cl)c1C#N	ATXN2 expr inh inconclusive, S2 tox inconclusive, IL1B secr inh -168
Cc1cc(C(=O)CN2C(=O)c3cccc(N)c3C2=O)c(C)n1Cc1cccs1	MCF10A rereplic 2.59µM, SW480 rereplic inconclusive (no result: S2 tox)
CC1CCN(CCCNC(=O)c2cc3c(Cl)nc4ccccc4c3s2)CC1	MCF10A rereplic inconclusive, SW480 rereplic inconclusive, IL1B secr inh -70 (no result: ATXN2 expr inh, S2 tox)
